In PubChem BioAssay AID588329 (National Center for Advancing Translational Sciences (NCATS), 2011) one finds Potency data, which are given here for 31 compounds.

Inconclusive results are not listed. Activity calls are given as the source filed them. The call rests on the fitted dose curve; in most records, active means well fitted inhibition curve with a large enough effect; inconclusive means small, poorly fitted or top-dose-only effect; inactive means flat fitted curve, though single readings scatter.

For this experiment, the system named is Trypanosoma brucei 6-phosphofructokinase (PFK). Description: Confirmatory Assay to Find Inhibitors of T. brucei phosphofructokinase: ATP-depletion Assay. The conditions noted are these: recombinant T. brucei PFK, Kinase-Glo ATP depletion luminescence; series mostly up to 57.5 µM. From the text: Various species of the protozoan family Trypanosomatidae are responsible for a range of serious human diseases in tropical and subtropical areas of the world. […] Many of the disorders caused by trypanosomatids are fatal if left untreated, but most currently used drugs are inefficient and toxic. […] Oxidative metabolism involving the mitochondrial tricarboxylic acid cycle and oxidative phosphorylation are repressed in these parasites, and recent RNA interference (RNAi) experiments have shown that even partial depletion of certain individual glycolytic enzymes can lead to the death of cultured parasites. One such glycolytic enzyme, phosphofructokinase (PFK), catalyzes the formation of fructose-1,6-bisphosphate (F1,6BP) and ADP from fructose-6-phosphate (F6P) and ATP, and in many metabolic circumstances makes an important contribution to the control of flux through the glycolytic pathway. As a specific glycolytic target, PFK is particularly attractive as it catalyzes the first irreversible step in glycolysis, and structural and kinetic studies have shown very substantial and essential differences from corresponding host enzymes, allowing for the discovery of parasite-selective inhibitors. NIH Chemical Genomics Center [NCGC] NIH Molecular Libraries Probe Centers Network [MLPCN] MLPCN Grant: MH092153-01 Assay Submitter (PI): Malcom Walkinshaw, University of Edinburgh
Substrate buffer was dispensed into white, solid 1536-well plates at 3ul/well in 0.1M triethanolamine (TEA) buffer, pH 8.0, containing final concentrations of 5 mM MgCl2, 0.01% Tween20, 0.5 mM fructose-6-phosphate (F6P) and 0.1mM ATP. Then, 23nl of compounds or DMSO were delivered to each well using a pin tool. One ul T. brucei PFK (0.1M TEA, 0.01% Tween20, 0.1% bovine serum albumin (BSA) and 1.25nM PFK, final concentrations) was then dispensed, and plates were incubated at room temperature for 45 min. The luminescent detection reagent, Kinase-Glo Plus (Promega), was then added at 2ul/well and incubated for ten minutes at room temperature. The plates were measured on a ViewLux plate reader for luminescent signal using a clear filter with a one second exposure. The %Activity was determined from the corrected luminescence values. As no specific T. brucei PFK inhibitors have been identified in the literature, 1x (1.25nM) and 0x PFK enzyme controls (untreated) were included to normalize %Activity of identified inhibitors; 0x enzyme values corresponded to 100%Activity (full inhibition), while 1x PFK enzyme values were used to normalize 0% activity (no inhibition). The Kinase-Glo Plus protocol varies from the primary screen in that it measures ATP, rather than ADP, concentration, and thus provides a measure of substrate depletion, rather than of product formation. Concentration-response curves were fitted to the signals arising from the resulting luminescence. The concentration-effect curves were then classified based on curve quality (r2), response magnitude and degree of measured activity, and compounds were subsequently categorized based on their curve class. […] Keywords: T. brucei, phosphofructokinase, PFK, glycolysis, luminescence, MLSMR, MLPCN, NIH Roadmap, qHTS, NCGC
For `O=C(Cc1ccc(Cl)c(Cl)c1)Nc1ccc(S(=O)(=O)Nc2cccc(C(=O)O)c2)cc1`, the Potency was 651 nM (active).

With `Cc1cc(NS(=O)(=O)c2ccc(NC(=O)Cc3ccc(C)c(F)c3)cc2)no1`, the Potency was 5170 nM (active).

With `Cc1cc(NS(=O)(=O)c2cccc(NC(=O)Cc3ccc(Cl)c(Cl)c3)c2)no1`, the Potency is 16300 nM (active).

With `COc1ccc(CC(=O)Nc2ccc(S(=O)(=O)Nc3cc(C)on3)cc2)cc1OC`, the Potency result was “inactive”.

In the case of `Cc1cc(NS(=O)(=O)c2ccc(N(C)C(=O)Cc3ccc(Cl)c(Cl)c3)cc2)no1`, the Potency was 1030 nM (active).

As to `O=C(Cc1ccc(Cl)c(Cl)c1)Nc1ccc(S(=O)(=O)Nc2ccccc2)cc1`, the Potency is 10300 nM (active).

`O=C(Cc1ccc(Cl)c(Cl)c1)Nc1ccc(S(=O)(=O)Nc2cccc(O)c2)cc1`: the Potency was 2060 nM (active).

In the case of `Cc1cc(NS(=O)(=O)c2ccc(NC(=O)Cc3ccc(Cl)cc3)cc2)no1`, the Potency is 2590 nM (active).

With `O=C(Cc1ccc(Cl)c(Cl)c1)Nc1ccc(S(=O)(=O)Nc2ccc(C(=O)O)cc2)cc1`, the Potency was 326 nM (active).

In the case of `O=C(Cc1ccc(Cl)c(Cl)c1)Nc1ccc(S(=O)(=O)Nc2ccon2)cc1`, the Potency is 231 nM (active).

As for `O=C(Cc1ccc(Cl)c(Cl)c1)Nc1ccc(S(=O)(=O)O)cc1`, the Potency is 580 nM (active).

Regarding `O=C(Cc1ccc(Cl)c(Cl)c1)Nc1ccc(S(=O)(=O)Nc2cncnc2)cc1`, the Potency was 651 nM (active).

Consider `Cc1cc(NC(=O)c2ccc(NC(=O)Cc3ccc(Cl)c(Cl)c3)cc2)no1`, for which the Potency entry was “inactive”.

In the case of `CN(C)c1cccc(NS(=O)(=O)c2ccc(NC(=O)Cc3ccc(Cl)c(Cl)c3)cc2)c1`, the Potency is 16300 nM (active).

`O=C(Cc1ccc(Cl)c(Cl)c1)Nc1ccc(S(=O)(=O)Nc2ccn[nH]2)cc1`: the Potency was 326 nM (active).

As for `Cc1cc(NS(=O)(=O)c2ccc(NC(=O)Cc3ccc(Cl)c(C(F)(F)F)c3)cc2)no1`, the Potency is 651 nM (active).

Turning to `Cc1cc(NS(=O)(=O)c2ccc(C(=O)NCc3ccc(Cl)c(Cl)c3)cc2)no1`, the Potency was 2310 nM (active).

Regarding `Cc1cc(NS(=O)(=O)c2ccc(NC(=O)Cc3ccc(Cl)c(Cl)c3)cc2)n(C)n1`, the Potency is 1030 nM (active).

As to `Cc1cc(NS(=O)(=O)c2ccc(NC(=O)Cc3ccc(Cl)cc3Cl)cc2)no1`, the Potency was 4610 nM (active).

As to `Cc1cc(NS(=O)(=O)c2ccc(NC(=O)Cc3ccc4ccccc4c3)cc2)no1`, the Potency was 5170 nM (active).

Consider `Cc1cc(NS(=O)(=O)c2ccc(NC(=O)Cc3ccc(C)c(C)c3)cc2)no1`, for which the Potency was 16300 nM (active).

As for `Cc1cc(NS(=O)(=O)c2ccc(NC(=O)Cc3ccc(Cl)c(Cl)c3)cc2)no1`, the Potency is 410 nM (active).

Turning to `Cc1cc(NS(=O)(=O)c2ccc(NC(=O)Cc3ccc(Cl)c(Cl)c3)cc2)on1`, the Potency is 366 nM (active).

With `Cc1cc(NS(=O)(=O)c2ccc(NCCc3ccc(Cl)c(Cl)c3)cc2)no1`, the Potency is 11600 nM (active).

Consider `Cc1cc(NS(=O)(=O)c2ccc(NC(=O)CCc3ccc(Cl)c(Cl)c3)cc2)no1`, for which the Potency was 16300 nM (active).

Take `Cc1cc(NS(=O)(=O)Cc2ccc(NC(=O)Cc3ccc(Cl)c(Cl)c3)cc2)no1`: the Potency was 2910 nM (active).

`Cc1cc(N(C)S(=O)(=O)c2ccc(NC(=O)Cc3ccc(Cl)c(Cl)c3)cc2)no1`: the Potency was 2590 nM (active).

For `Cc1cc(N[S+](=O)([O-])c2ccc3cc(NC(=O)Cc4ccc(Cl)c(Cl)c4)ccc3c2)no1`, the Potency was 5170 nM (active).

Take `Cc1cc(NS(=O)(=O)c2ccc(NC(=O)Cc3ccc(Cl)c(F)c3)cc2)no1`: the Potency is 730 nM (active).

As for `Cc1cc(N[S+](=O)([O-])c2ccc(NC(=O)Cc3ccc(Cl)nc3)cc2)no1`, the Potency is 18300 nM (active).

As for `Cc1cc(NS(=O)(=O)c2ccc(NC(=O)Cc3cccc(Cl)c3)cc2)no1`, the Potency is 5170 nM (active).
